Each structure is given as a SMILES string. Several values for one entry are separate records, joined by “and”; a condition that tells them apart may be missing. Equal values may be shown once. Among all 640,000 compounds or so, about 9,300 (1.5%) were called active. What follows is part of a selection rich in actives, with near analogues and random picks from the rest. Values without a mark were called inactive. Rule as the data show it: active = inhibition above about 32%; inactive = the rest.

The assay can be described thus: TEAD-YAP interaction inhibition, primary screen, TEAD-YAP interaction inhibitor project, luminescence, HEK-TIYL cells (AID 1259422).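 Also: 0% = median of test compound wells and 100% = reference inhibitor wells.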 To be noted: TEAD-Gal4/YAP UAS-luciferase luminescence, at 9.12 µM, active compounds read high.
For orientation: inhibition means the relative decrease from the control value, in per cent. Take `CN(C)S(=O)(=O)c1ccc(NC(=O)COC(=O)c2ccc(NC(N)=O)cc2)cc1`: the inhibition is -1.47%.

Consider `CC(=O)Nc1ccc(Nc2nc(Nc3cnccn3)nc3c2ncn3-c2ccccc2)cc1`, for which the inhibition was 49.2% (active).

As to `O=C(O)CCC(=O)N1CCC(c2nc3ccc(Cl)cc3[nH]2)CC1`, the inhibition was 1.09%. For `O=C(NC1(c2ccc3c(c2)OCO3)CCCC1)c1cscn1`, the inhibition is 5.97%.

Consider `CS(=O)(=O)c1cccc(S(=O)(=O)N2CCCc3ccccc32)c1`, for which the inhibition is 3.88%. As to `CC(C)C(=O)Nc1ccc(-c2nc3ccccc3o2)cc1`, the inhibition is 44.5% (active). The result for `CCOC(=O)CC(=O)CSc1nc2c(sc(=S)n2-c2ccc(Cl)c(C)c2)c(=O)n1-c1ccccc1OC` reads 0.42%. Turning to `CCCNc1ccc2ncc(-c3cccc(OC)c3)n2n1`, the inhibition is 59.2% (active). The figure for `O=C(Cc1cccc(Cl)c1)NCc1ccccc1` is -42.3%; for `c1ccc(N2CCN(N=C3c4ccccc4-c4ccccc43)CC2)nc1` it is -13.3%. As for `CCCN1C(=O)c2ccccc2NC1c1ccc(O)c(OC)c1` (stereo not drawn), the inhibition is 45.1% (active). `CCOC(=O)N1CCc2c(sc(NC(=O)CCSc3ccccc3)c2C#N)C1`: the inhibition was 44.1% (active). The result for `CCOc1ccccc1NC(=O)c1ccc(F)c(S(=O)(=O)N2CCCC2)c1` reads -2.89%; that for `O=C1C2CC=CCC2C(=O)N1c1ccc(N2C(=O)C3CC=CCC3C2=O)c(Cl)c1` (stereo not drawn), 9.86%; that for `Cc1ccc(Nc2nc(-c3cccs3)cs2)cc1`, 64.2% (active). With `O=C(NCc1ccccc1)c1csc(Nc2ncccn2)n1`, the inhibition is 5.56%.

As to `COc1cccc(-c2cnnc(N(C)CCC3CCOCC3)n2)c1`, the inhibition is -25.5%. The result for `CCCCSCCC(=O)O` reads -16.4%. Consider `c1ccc(-c2nc3nc(-c4cccs4)cn3nc2-c2ccccc2)cc1`, for which the inhibition was -28.9%. The figure for `Cc1nc(C)n(-c2ccc(Nc3cc(-n4ccnn4)ccn3)cc2)n1` is 1.02%. In the case of `CC(C)n1c(Nc2cnccn2)nc2c(NCCc3ccc(O)cc3)ncnc21`, the inhibition was 14.1%. The result for `N/C(=N\OC(=O)CCCOc1ccc(Cl)cc1Cl)c1nonc1N` reads -6.56%. Take `COc1ccc(-c2nc(NCCN3CCOCC3)c3ncn(-c4ccccc4)c3n2)cn1`: the inhibition is 59.2% (active).

As to `CNC(=S)N/N=C/c1cccc(/C=N/NC(=S)NC)c1`, the inhibition is -8.21%.

On to `COc1ccc(NC(=S)Nc2ccc(OC)cc2)cc1`, for which the inhibition was -17.9%. The result for `CC1CN(CCC(=O)N2CCCN(C3Cc4ccccc4C3)CC2)Cc2ccccc2O1` (stereo not drawn) reads -10.5%; that for `Cc1ccc2nc3c(nc2c1)C(=O)c1ccccc1-3`, 46.8% (active).

Take `COc1ccc2nc(/C(C#N)=C\c3ccc(N4CCOCC4)cc3)[nH]c2c1`: the inhibition is -25.6%. The result for `CC(=O)N1CCc2c(sc(NC(=O)CCSc3ccccc3)c2C(N)=O)C1` reads 3.99%. `Cc1ccc(Nc2cc(C(=O)O)c3ccccc3n2)cc1`: the inhibition is -9.91%. Consider `O=C(c1ccc([N+](=O)[O-])cc1)N1CCN(c2cccc(Cl)c2)CC1`, for which the inhibition is -1.04%. The result for `C[C@H]1O[C@@H](O[C@H]2[C@@H](O)C[C@H](O[C@H]3[C@@H](O)C[C@H](O[C@H]4CC[C@]5(C)C6C[C@@H](O)[C@]7(C)[C@@H](C8=CC(=O)OC8)CC[C@]7(O)C6CC[C@@H]5C4)O[C@@H]3C)O[C@@H]2C)C[C@H](O)[C@@H]1O` (stereo partly drawn) reads 99.7% (active) and 101% (active); that for `COc1ccc(CCNC(=O)CCS(=O)(=O)c2cccc3cccnc23)cc1OC`, 10.6%. The figure for `CC(C)C(=O)NCC1CCC2(CCN(Cc3ccc4ccccc4c3)CC2)O1` (stereo not drawn) is 9.09%. `COc1ccc(-c2coc3cc(OCCN4CCOCC4)ccc3c2=O)cc1OC`: the inhibition is 33% (active). As to `CC(=O)c1ccc(N2CCN(C(=O)Cn3ncc4c3-c3cc(C)ccc3OC4)CC2)cc1`, the inhibition was -3.87%. The result for `Cn1c(=O)c(=O)n(C)c2cc(S(=O)(=O)N3CCCc4ccccc43)ccc21` reads -1.32%; that for `CC1CCc2sc(NC(=O)c3ccccc3F)c(C#N)c2C1` (stereo not drawn), -31.8%; that for `c1coc(CNc2ncnc3ccccc23)c1`, 36.3% (active). Turning to `Cc1ccc2sc(-c3ccc(NC(=O)C(C)C)cc3)nc2c1`, the inhibition is -16.9%.

As for `CN1/C(=C/C(=S)C(C)(C)C)Sc2ccccc21`, the inhibition was -12.6%. For the compound `CC1=C/C(=N\S(=O)(=O)c2ccccc2)C=C(Br)C1=O`, the inhibition is -6.31%. Take `COC(=O)c1c(C)oc2ccc(NS(=O)(=O)c3cccc4cccnc34)cc12`: the inhibition is 28.9%. For the compound `CN(CCO)c1ccc(/C=N/Nc2nncc3ccccc23)cc1`, the inhibition was 76.3% (active). The figure for `CCCNC(=O)CCCc1nc(-c2ccc(Cl)cc2)no1` is 25.2%; for `CCOC(=O)C1=CN(C(C)C)C=C(C(=O)OCC)C1c1cccc([N+](=O)[O-])c1` it is 4.81%. The result for `COc1ccc(C(=O)/C=C/Nc2cccc(C(C)O)c2)cc1` (stereo not drawn) reads -59.6%; that for `COc1ccc2ncc(S(=O)(=O)c3ccc(C)cc3)c(N3CCOCC3)c2c1`, -1.64%. The figure for `O=[N+]([O-])C1CS(=O)(=O)C=C1N(Cc1ccccc1)c1ccccc1` (stereo not drawn) is 39.5% (active). As for `COc1ccccc1NC1=C/C(=N/S(=O)(=O)c2ccc(F)cc2)c2ccccc2C1=O`, the inhibition was -21.4%. For `CCOc1cc(/C=C(\C#N)c2nc(-c3cccs3)c(NC(C)=O)s2)ccc1O`, the inhibition was 41.9% (active). The figure for `N#CC(=C1C(=O)c2ccccc2C1=O)c1nc2ccccc2[nH]1` is -10.3%; for `O=C1CS(=O)(=O)C(c2ccccc2[N+](=O)[O-])N1c1ccc(Oc2ccc(Cl)cc2)cc1` (stereo not drawn) it is 11.6%; for `CC1=C(C(=O)Nc2cccc(Cl)c2)C(c2ccc([N+](=O)[O-])cc2)NC(=O)N1` (stereo not drawn) it is -2.46%.

Consider `COc1ccc(S(=O)(=O)CCC(=O)Nc2ccc(C)cc2Br)cc1`, for which the inhibition is -9.1%.

With `CCOC(=O)c1c(NC(=O)/C=C/C(=O)O)sc(C)c1C`, the inhibition is 28.1%. The figure for `CCc1cc2c(C)cc(=O)oc2cc1OCC(=O)NCc1ccco1` is 42.8% (active); for `Cc1cc(NC(=O)CSc2nc3cc4c(cc3cc2C#N)OCCO4)no1` it is 2.38%.

The record behind these values is PubChem BioAssay AID1259422 (The Scripps Research Institute Molecular Screening Center, 2018).
